This excerpt belongs to a sample that is enriched for the strongest signals.

Here are results for two molecules from the supplement of paper PMC8728848.

Holding throughout (experiment): glycan array binding signal (z-score within array); higher = stronger binding
What all share (conditions): glycan notation: IUPAC condensed, linker removed

The target of experiment [1] is Fuc(a1-2)Gal(b1-3)GalNAc(b1-3)Gal. In a few lines:
(§1)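 Columns mapping to the same glycan were averaged after glycan names were converted to IUPAC-condensed notation. The data come from 3228 arrays in the Consortium for Functional Glycomics database, limited to those with an available protein sequence. Binding is reported as a within-array Z-score averaged across arrays of one protein sequence and across linkers.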

Experiment [2] has as its target Fuc(a1-2)Gal(b1-4)[Fuc(a1-3)]GlcNAc(b1-2)Man(a1-3)[Fuc(a1-2)Gal(b1-4)[Fuc(a1-3)]GlcNAc(b1-2)Man(a1-6)]Man(b1-4)GlcNAc(b1-4)GlcNAc. In a few lines:
as §1

Experiment [3] concerns the target Fuc(a1-3)[Gal3S(b1-4)]Glc6S. In a few lines: as §1
Experiment [4] concerns the target Gal(a1-3)Gal(b1-4)Glc. A digest of the protocol: as §1
Experiment [5] deals with Gal(a1-3)GalNAc. A digest of the protocol:
as §1

Experiment [6] deals with Gal(b1-3)GalNAc. In a few lines:
as §1

Experiment [7] addresses Gal(b1-3)[Fuc(a1-4)]GlcNAc(b1-2)Man(a1-3)[Gal(b1-3)[Fuc(a1-4)]GlcNAc(b1-2)Man(a1-6)]Man(b1-4)GlcNAc(b1-4)GlcNAc. A digest of the protocol:
as §1

In experiment [8] the target is Gal(b1-4)GlcNAc(b1-3)Gal(b1-4)GlcNAc(b1-3)Gal(b1-4)GlcNAc. In a few lines: as §1
The target of experiment [9] is Gal3S(b1-4)[Fuc(a1-3)]Glc. A digest of the protocol:
as §1

In experiment [10] the target is GalNAc(a1-3)GalNAc. A digest of the protocol: as §1
The target in experiment [11] is GalNAc(b1-3)GalNAc. A digest of the protocol: as §1
Experiment [12] has as its target GalNAc(b1-4)GlcNAc(b1-2)Man(a1-3)[GalNAc(b1-4)GlcNAc(b1-2)Man(a1-6)]Man(b1-4)GlcNAc(b1-4)GlcNAc. In a few lines:
as §1

The target in experiment [13] is GlcA(b1-3)GlcNAc. A digest of the protocol: as §1
Experiment [14] deals with GlcNAc(a1-3)Gal(b1-4)GlcNAc. In a few lines:
as §1

Experiment [15] concerns the target GlcNAc(a1-4)Gal(b1-3)GlcNAc. In a few lines:
as §1

The target of experiment [16] is GlcNAc(b1-2)Gal(b1-3)GalNAc. A digest of the protocol:
as §1

Experiment [17] addresses GlcNAc(b1-3)Gal(b1-3)GalNAc. A digest of the protocol:
as §1

Experiment [18] deals with GlcNAc(b1-3)[GlcNAc(b1-4)][GlcNAc(b1-6)]GlcNAc. In a few lines:
as §1

The target in experiment [19] is Man(a1-2)Man(a1-3)[Man(a1-6)]Man(a1-6)[Man(a1-2)Man(a1-3)]Man(b1-4)GlcNAc(b1-4)GlcNAc. In a few lines:
as §1

Experiment [20] concerns the target Neu5Ac(a2-3)Gal. In a few lines:
as §1

For experiment [21], the target named is Neu5Ac(a2-3)Gal(b1-3)[Neu5Ac(a2-6)]GalNAc. A digest of the protocol: as §1
Experiment [22] addresses Neu5Ac(a2-3)Gal(b1-4)GlcNAc(b1-3)Gal(b1-4)[Fuc(a1-3)]GlcNAc. A digest of the protocol:
as §1

Experiment [23] concerns the target Neu5Ac(a2-3)Gal(b1-4)[Fuc(a1-3)]GlcNAc(b1-6)[Gal(b1-3)]GalNAc. In a few lines:
as §1

For experiment [24], the target named is Neu5Ac(a2-3)[GalNAc(b1-4)]Gal(b1-4)GlcNAc. A digest of the protocol: as §1
In experiment [25] the target is Neu5Ac(a2-8)Neu5Ac(a2-8)Neu5Ac(a2-3)[GalNAc(b1-4)]Gal(b1-4)Glc. In a few lines:
as §1

Experiment [26] has as its target Neu5Gc(a2-6)GalNAc. In a few lines: as §1
Experiment [27] concerns the target Neu5Ac(a2-3)Gal(b1-3)GalNAc6S. A digest of the protocol:
as §1

Experiment [28] addresses Neu5Ac(a2-3)Gal(b1-4)GlcNAc6S. In a few lines: as §1
Experiment [29] concerns the target Neu5Ac(a2-3)Gal(b1-4)[Fuc(a1-3)]GlcNAc(b1-3)Gal(b1-4)GlcNAc. In a few lines: as §1
In experiment [30] the target is Neu5Ac(a2-3)Gal(b1-4)[Fuc(a1-3)]GlcNAc(b1-3)GalNAc. A digest of the protocol: as §1
In experiment [31] the target is Neu5Ac(a2-6)Gal(b1-4)GlcNAc(b1-3)Gal(b1-4)GlcNAc(b1-3)Gal(b1-4)GlcNAc. A digest of the protocol: as §1
The target in experiment [32] is Neu5Ac(a2-6)Gal(b1-4)GlcNAc(b1-3)Gal(b1-4)[Fuc(a1-3)]GlcNAc(b1-3)Gal(b1-4)[Fuc(a1-3)]GlcNAc. In a few lines: as §1
In experiment [33] the target is Neu5Ac(a2-6)Gal(b1-4)GlcNAc6S. A digest of the protocol: as §1
For experiment [34], the target named is Neu5Gc(b2-6)Gal(b1-4)GlcNAc. A digest of the protocol:
as §1

B1: CTLX (Homo sapiens), Q6UXS0 (protein)
chain: SLCPLFWMEFKGHCYRFFPLNKTWAEADLYCSEFSVGRKSAKLASIHSWEENVFVYDLVNSCVPGIPADVWTGLHDHRQEGQFEWTDGSSYDYSYWDGSQPDDGVHADPEEEDCVQIWYRPTSALRSWNDNTCSRKFPFVCKIPSLTIH
As for B1, the “glycan array binding signal (z-score)” value was 0.292 in experiment [1]; 3.01 in experiment [2]; 5.87 in experiment [3]; 1.11 in [4]; -1.04 in experiment [5]; 0.235 in [6]. Moreover, the “glycan array binding signal (z-score)” value was 4.2 in experiment [7]; -0.836 in [8]; -0.137 in experiment [9]; -0.619 in experiment [10]; -0.421 in experiment [11]; 0.305 in experiment [12]. The “glycan array binding signal (z-score)” value in experiment [13] is 0.103; in experiment [14], -0.363; in experiment [15] it was 3.54; in experiment [16] it was -0.988; in experiment [17] it was 4.33; in experiment [18], -0.646. The “glycan array binding signal (z-score)” value is -0.346 in experiment [19]; -0.528 in experiment [20]; 0.498 in [21]; -0.47 in [22]; 4 in experiment [23]; -0.041 in experiment [24]. Besides, the “glycan array binding signal (z-score)” value in experiment [25] is -1.09; in experiment [26] it was -0.736.

B2: Flo11 (Saccharomyces cerevisiae), P08640 (protein)
chain: MQRPFLLAYLVLSLLFNSALGFPTALVPRGSSEGTSCNSIVNGCPNLDFNWHMDQQNIMQYTLDVTSVSWVQDNTYQITIHVKGKENIDLKYLWSLKIIGVTGPKGTVQLYGYNENTYLIDNPTDFTATFEVYATQDVNSCQVWMPNFQIQFEYLQGSAAQYASSWQWGTTSFDLSTGCNNYDNQGHSQTDFPGFYWNIDCDNNCGGTKSSTTTSSTSESSTTTSSTSESSTTTSSTSESSTTTSSTSESSTSSSTTAPATPTTTSCTKEKPTPPTTTSCTKEKPTPPHHDTTPCTKKKTTTSKTCTKKTTTPVPTPSSSTTESSSAPVPTPSSSTTESSSAPVTSSTTESSSAPVPTPSSSTTESSSAPVTSSTTESSSAPVTSSTTESSSAPVPTPSSSTTESSSAPVTSSTTESSSAPVTSSTTESSSAPVTSSTTESSSAPVTSSTTESSSAPVPTPSSSTTESSSAPVTSSTTESSSAPVPTPSSSTTESSSAPVTSSTTESSSAPVPTPSSSTTESSSAPAPTPSSSTTESSSAPVTSSTTESSSAPVPTPSSSTTESSSTPVTSSTTESSSAPVPTPSSSTTESSSAPVPTPSSSTTESSSAPAPTPSSSTTESSSAPVTSSTTESSSAPVPTPSSSTTESSSAPVPTPSSSTTESSSAPVPTPSSSTTESSSAPVTSSTTESSSAPVTSSTTESSSAPVPTPSSSTTESSSAPVPTPSSSTTESSSAPVPTPSSSTTESSSAPVTSSTTESSSAPVPTPSSSTTESSSAPVPTPSSSTTESSSAPVPTPSSSTTESSVAPVPTPSSSSNITSSAPSSTPFSSSTESSSVPVPTPSSSTTESSSAPVSSSTTESSVAPVPTPSSSSNITSSAPSSIPFSSTTESFSTGTTVTPSSSKYPGSQTETSVSSTTETTIVPTKTTTSVTTPSTTTITTTVCSTGTNSAGETTSGCSPKTVTTTVPTTTTTSVTTSSTTTITTTVCSTGTNSAGETTSGCSPKTITTTVPCSTSPSETASESTTTSPTTPVTTVVSTTVVTTEYSTSTKPGGEITTTFVTKNIPTTYLTTIAPTPSVTTVTNFTPTTITTTVCSTGTNSAGETTSGCSPKTVTTTVPCSTGTGEYTTEATTLVTTAVTTTVVTTESSTGTNSAGKTTTGYTTKSVPTTYVTTLAPSAPVTPATNAVPTTITTTECSAATNAAGETTSVCSAKTIVSSASAGENTAPSATTPVTTAIPTTVITTESSVGTNSAGETTTGYTTKSIPTTYITTLIPGSNGAKNYETVATATNPISIKTTSQLATTASASSVAPVVTSPSLTGPLQSASGSAVATYSVPSISSTYQGAANIKVLGNFMWLLLALPVVF
With B2, the “glycan array binding signal (z-score)” value in [27] is -0.833; in experiment [28], 0.179; in [29], 2.91; in experiment [30] it was 3.06; in experiment [31], -0.252; in experiment [32] it was 0.359. The “glycan array binding signal (z-score)” value was -0.192 in experiment [33] and 0.414 in [34].
